Results: PubChem BioAssay (NCI)
The panel holds about 79,000 compounds, 15% with a hit somewhere; the sample as a whole holds those more often. A number with no mark means an inactive call. Active and inactive are the calls of the source. Rule as the data show it: active = growth inhibition above about 70%; inactive = the rest.

How the values were obtained:
[1] = NCI Yeast Anticancer Drug Screen. Data for the rad50 strain (AID 155);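 also: 0% = growth of vehicle-only cultures of the same strain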; settings: S. cerevisiae rad50 strain growth inhibition, hits give high values
Outline: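 Growth of the mutant yeast was measured after compound exposure and referenced to vehicle-treated cultures.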

[2] = NCI Yeast Anticancer Drug Screen. Data for the mec2-1 strain (AID 157); settings: S. cerevisiae mec2-1 strain, hits give high values
Outline: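 Readout is yeast growth inhibition, normalised to vehicle-treated controls, in the mec2-1 strain exposed to compound.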

[3] = NCI Yeast Anticancer Drug Screen. Data for the sgs1 mgt1 strain (AID 161);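 also: 0% = growth of cultures given vehicle only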; settings: S. cerevisiae sgs1 mgt1 strain, hits give high values
Outline: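 Growth of a repair-deficient yeast mutant was monitored after compound treatment and expressed as inhibition relative to vehicle-treated cultures.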

[4] = NCI Yeast Anticancer Drug Screen. Data for the cln2 rad14 strain (AID 165);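 also: 0% = growth equal to vehicle treated cultures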; settings: S. cerevisiae cln2 rad14 strain, hits give high values
Outline: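 Relative to vehicle controls, growth inhibition of compound-treated cln2 rad14 yeast was recorded.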

[5] = NCI Yeast Anticancer Drug Screen. Data for the bub3 strain (AID 167); settings: S. cerevisiae bub3 mutant strain, hits give high values
Outline: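 Whole-cell yeast assay. The mutant strain was incubated with compounds, and growth inhibition was determined by comparison with vehicle-treated cells.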

[6] = NCI Yeast Anticancer Drug Screen. Data for the mlh1 rad18 strain (AID 175); settings: S. cerevisiae mlh1 rad18 strain growth inhibition, hits give high values
Outline: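 Test agents were incubated with a yeast strain of defined genotype (DNA damage repair defect). Inhibition of growth was derived by comparison with vehicle-exposed cultures.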

[7] = at 5.0 µM (retest, dose inferred, filed as 0.5)
[8] = at 50.0 µM (retest, dose inferred, filed as 5.0)

| Structure (SMILES) | growth inhibition [1, 7] | growth inhibition [1, 8] | growth inhibition ([1]; at 50.0 µM) | growth inhibition [2, 7] | growth inhibition [2, 8] | growth inhibition ([2]; at 50.0 µM) | growth inhibition [3, 7] | growth inhibition [3, 8] | growth inhibition ([3]; at 50.0 µM) | growth inhibition [4, 7] | growth inhibition [4, 8] | growth inhibition ([4]; at 50.0 µM) | growth inhibition [5, 7] | growth inhibition [5, 8] | growth inhibition ([5]; at 50.0 µM) | growth inhibition [6, 7] | growth inhibition [6, 8] | growth inhibition ([6]; at 50.0 µM) |
| --- | --- | --- | --- | --- | --- | --- | --- | --- | --- | --- | --- | --- | --- | --- | --- | --- | --- | --- |
| O=C(NO)C(=O)Nc1cc(Cl)ccc1Cl | 7% | 57% | 86.8% (active) | -8% | 90% (active) | 73% (active) | -3% | 89% (active) | 79.8% (active) | 2% | 94% (active) | 74.5% (active) | -28% | 94% (active) | 85.9% (active) | -2% | 94% (active) | 77.7% (active) |
| S=C(C#Cc1ccccc1)Nc1ccccc1 | -73% | 87% (active) | 99.3% (active) | -36% | 97% (active) | 99.4% (active) | -30% | 96% (active) | 96.7% (active) | -37% | 94% (active) | 99% (active) | -47% | 96% (active) | 99% (active) | -93% | 94% (active) | 99% (active) |
| c1ccc2c(c1)CCN2CCc1c[nH]c2ccccc12 | 0% | 12% | 89.6% (active) | -5% | -12% | 91.8% (active) | -10% | 3% | 89.8% (active) | 23% | 31% | 89.8% (active) | -26% | 43% | 89.3% (active) | -14% | 21% | 88.5% (active) |
| CC(=O)Nc1ccc(-c2csc(Nc3ccnc4cc(Cl)ccc34)n2)cc1 | 12% | 40% | 69.8% | -4% | 46% | 51.4% | 9% | 69% | 72.8% (active) | 0% | 4% | 41% | -2% | 40% | 33.3% | 3% | 27% | 82.9% (active) |
| O=C(CC(=O)c1ccc(O)cc1)c1ccccc1 | -1% | 50% | 60.8% | -13% | 52% | 1.2% | -1% | 66% | 21.2% | -1% | 62% | 4.5% | -6% | 89% (active) | 48.7% | 3% | 86% (active) | 58% |
| CCCCCCC(OCCC)OCCC | -4% | -3% | 35.8% | -28% | -1% | -15.6% | -3% | -1% | 5% | -2% | 1% | 74% (active) | -10% | -6% | -0.5% | -2% | -1% | 38.4% |
| O=C(CN(Cc1ccccc1)Cc1ccccc1)N1CCc2c([nH]c3ccccc23)C1c1cccnc1 (centres undefined) | 29% | 29% | 86.8% (active) | 27% | 27% | 86.5% (active) | 8% | 8% | 84.1% (active) | 19% | 19% | 88.3% (active) | 11% | 11% | 87.5% (active) | 32% | 32% | 85% (active) |
| COc1ccc(C2=CCC3C4CC=C5CC(O)CCC5(C)C4CCC23C)s1 (centres undefined) | 0% | 13% | 59.7% | -17% | 63% | 64.1% | -23% | 82% (active) | 59.6% | -3% | 18% | 53.5% | -1% | 30% | 66% | 19% | 75% (active) | 94.7% (active) |
| ClCc1c(-c2ccccc2)oc(-c2ccccc2)c1CCl | 0% | 49% | 32.6% | 1% | 64% | 34% | 6% | 72% (active) | 68.8% | 1% | 38% | 21.9% | 1% | 40% | 8.25% | 1% | 86% (active) | 73.4% (active) |
| O=Cc1ccc(/C=N\Nc2ccccc2)cc1 | 1% | 12% | 82.3% (active) | -5% | 0% | 33.2% | -3% | -4% | 41.9% | 1% | 7% | 34.1% | -1% | 12% | -9.55% | 4% | 30% | 92.3% (active) |
| O/N=C1/CCCC/C1=C/c1ccc(Cl)cc1 | -152% | -124% | 82.7% (active) | -48% | -53% | 53.4% | -63% | -23% | 74% (active) | -57% | -62% | 64.8% | -66% | -78% | 65.5% | -144% | -111% | 80% (active) |
| [C](#[C][Sn]([c]1ccccc1)([c]1ccccc1)[c]1ccccc1)[Sn]([c]1ccccc1)([c]1ccccc1)[c]1ccccc1 | 98% (active) | 95% (active) | 97.5% (active) | 99% (active) | 97% (active) | 98.3% (active) | 99% (active) | 97% (active) | 96.5% (active) | 98% (active) | 95% (active) | 98.4% (active) | 98% (active) | 96% (active) | 98.8% (active) | 98% (active) | 97% (active) | 96.9% (active) |
| CCC(CC)COC(=O)c1cccnc1 | 1% | 99% (active) | 97.7% (active) | -19% | 99% (active) | 99.1% (active) | 0% | 99% (active) | 98.2% (active) | -4% | 99% (active) | 96.9% (active) | -6% | 98% (active) | 97.8% (active) | 0% | 98% (active) | 97.5% (active) |
| OC(C/C=N/Nc1ccccc1)(C(F)(F)Cl)C(F)(F)Cl | -13% | 97% (active) | 89.2% (active) | -11% | 99% (active) | 90.9% (active) | -10% | 98% (active) | 91.7% (active) | 2% | 98% (active) | 89.5% (active) | 5% | 98% (active) | 91.8% (active) | -18% | 98% (active) | 89.6% (active) |
| Cn1c(=O)c2c3oc(=O)cc(O)c3c(=O)n3c4ccccc4n(c1=O)c23 | 38% | 83% (active) | 74.8% (active) | 29% | 69% | 19.9% | 35% | 86% (active) | 45% | 34% | 45% | 42.5% | 31% | 75% (active) | 42.3% | 53% | 92% (active) | 42.1% |
| O[Si](O)(c1ccccc1)c1ccccc1 | 13% | 92% (active) | 96.2% (active) | 7% | 92% (active) | 93% (active) | 10% | 92% (active) | 95.8% (active) | 0% | 88% (active) | 90.2% (active) | -2% | 94% (active) | 95.6% (active) | 12% | 95% (active) | 95.8% (active) |
| O=C(c1ccc(Oc2ccccc2)cc1)C(C(c1ccccc1)N1CCOCC1)N1CCOCC1 (centres undefined) | -5% | 35% | 61.1% | 12% | 59% | 62.9% | -9% | 81% (active) | 88.8% (active) | -3% | -1% | 54.4% | 0% | 61% | 73% (active) | 20% | 60% | 75.4% (active) |
| CC1=C(C(=O)Nc2ccccc2Cl)C(c2cccc([N+](=O)[O-])c2)C(C(=O)Nc2ccccc2Cl)=C(C)N1 | -12% | 53% | 11.8% | 27% | 67% | 30.2% | -10% | 51% | 20.4% | 11% | 61% | 1.9% | 21% | 80% (active) | 27.9% | 13% | 63% | 13.3% |
| COc1c2c(c(C)c3ccc4ccccc4c13)CCN=C2 | -11% | 93% (active) | 80.2% (active) | -4% | 95% (active) | 43.3% | -5% | 96% (active) | 88.2% (active) | -9% | 83% (active) | 13.4% | 10% | 96% (active) | 79.2% (active) | -9% | 93% (active) | 79.9% (active) |
| O=[N+]([O-])c1c(Cl)cccc1-c1c[nH]cc1Cl | 12% | 99% (active) | 92.8% (active) | 25% | 98% (active) | 93.4% (active) | 19% | 100% (active) | 93.5% (active) |  |  |  | 6% | 99% (active) | 92.2% (active) | 44% | 99% (active) | 37.8% |
| O=[N+]([O-])c1ccc(SCc2ccccc2)c2nonc12 | 13% | 63% | 86.8% (active) | 12% | 99% (active) | 89.5% (active) | 14% | 87% (active) | 88% (active) | 13% | 77% (active) | 88.9% (active) | 11% | 97% (active) | 88.7% (active) | 22% | 81% (active) | 86% (active) |
| O=C1CSC(=S)N1c1ccc(I)cc1 | 1% | 34% | 99% (active) | -2% | 11% | 99% (active) | 2% | 59% | 99.2% (active) | -2% | -8% | 83.8% (active) | -6% | 26% | 99% (active) | 0% | 75% (active) | 98.7% (active) |
| COc1ccc2c(c1)CCC1C2CCC2(C)C(=O)C(SC3=NC=NC4=NC=NC43)CC12 (centres undefined) | 24% | 97% (active) | 97% (active) | 25% | 99% (active) | 92.7% (active) | 49% | 99% (active) | 96.7% (active) | -3% | 98% (active) | 91.8% (active) | 19% | 97% (active) | 92.2% (active) | 20% | 98% (active) | 96.2% (active) |
| CN(C)c1cc[c]([Sn]([c]2ccc(N(C)C)cc2)([c]2ccc(N(C)C)cc2)[c]2ccc(N(C)C)cc2)cc1 | 0% | 0% | 72.5% (active) | 4% | 4% | 34.1% | -9% | -9% | 37% | -12% | -12% | 34.4% | -12% | -12% | 49.4% | -18% | -18% | 78.8% (active) |
| CN=c1ss/c(=N\C(=S)N(C)C)n1-c1ccccc1 | -10% | -10% | -17.1% | -11% | 7% | -7.45% | 13% | -20% | -18.6% |  |  |  | 4% | 7% | 42.5% | -20% | 3% | -22.5% |
| CCCCC#CC(=O)OCCCCC | -2% | 0% | -18.9% | 4% | 1% | -3.1% | 1% | 3% | -13.4% |  |  |  | 1% | 3% | -14.6% | -2% | -4% | -16.4% |
| O=C(Nc1cc(Cl)ccc1Oc1cc(Cl)c(Cl)cc1S(=O)(=O)O)Nc1cc(Cl)ccc1Oc1cc(Cl)c(Cl)cc1S(=O)(=O)O | -10% | 81% (active) | 85% (active) | -3% | 73% (active) | 87.4% (active) | -13% | 79% (active) | 84.1% (active) |  |  |  | 14% | 78% (active) | 86% (active) | -4% | 91% (active) | 85.3% (active) |
